Values quoted from earlier work as cited in PubChem BioAssay AID977611.
Out of some 3,900 compounds screened, about 3,900 (100%) were called active. Cut-off not given; nearly all actives show Kd up to about 4200 µM. So high a share suggests a set chosen from earlier hits. This is one part of the list. Starred links: 1 amine or outer side, 2 acyl side, 3 side chain; linkers in the order of their positions; H or OH if unused. Where a SMILES comes first, the peptide text is derived from it. Non-standard residues stand in square brackets, D forms with d. Square brackets hold non-standard residues; d marks the D form. Residues, ends and D or L forms follow the SMILES beside them. Peptide text beside a SMILES is read from it. [ ]: non-standard residue; d: D form. Thr(P(OH)3+) = C[C@@H](O[P+](O)(O)O)[C@H](N)C(=O)O; X1 = CNC(NC)NCCC[C@H](N[*:1])C(=O)[*:2]; Orn(CH(NH2)2) = NC(N)NCCC[C@H](N)C(=O)O; Lys(Me2) = CN(C)CCCC[C@H](N)C(=O)O; Lys(Me) = CNCCCC[C@H](N)C(=O)O; Abu = CC[C@H](N)C(=O)O

Assay: PubChem AID 977611
Settings: PDB protein-ligand complexes, literature Kd

## NCCCCCC(=O)N[C@H]1Cc2ccccc2[C@@H]1Cc1ccc2c(c1C(=O)O)OCO2
protein: INTEGRASE, PDB entry 4cgi
  Kd: 752 µM (active)
protein: INTEGRASE, PDB entry 4cgj
  Kd: 1460 µM (active)

## O[P+](O)(O)O[P+](O)(O)O[P+](O)(O)O
protein: DNA primase small subunit, PDB entry 4lil
  Kd: 12.5 µM (active)
protein: Thiamine-triphosphatase, PDB entry 3tvl
  Kd: 100 µM (active)

## C[C@@H](O)[C@H](NC(=O)[C@@H]1CCCN1C(=O)[C@H](CO[P+](O)(O)O)NC(=O)[C@@H](N)Cc1ccc(O)cc1)C(=O)N[C@@H](CO[P+](O)(O)O)C(=O)N1CCC[C@H]1C(=O)N[C@@H](CO)C(=O)N[C@@H](Cc1ccc(O)cc1)C(=O)N[C@H](C=O)CO[P+](O)(O)O
protein: CTD INTERACTING DOMAIN of RNA processing factor SCAF8, PDB entry 3d9k
  Kd: 19 µM (active)

## C[C@@H](O)[C@H](NC(=O)[C@@H]1CCCN1C(=O)[C@H](CO[P+](O)(O)O)NC(=O)[C@@H](N)Cc1ccc(O)cc1)C(=O)N[C@@H](CO)C(=O)N1CCC[C@H]1C(=O)N[C@@H](CO)C(=O)N[C@@H](Cc1ccc(O)cc1)C(=O)N[C@@H](CO[P+](O)(O)O)C(=O)N1CCC[C@H]1C=O
protein: CTD INTERACTING DOMAIN of RNA processing factor SCAF8, PDB entry 3d9l
  Kd: 68 µM (active)

## CNc1nc(C)c(-c2nc(Nc3cccc(C(=O)N4CCOCC4)c3)ncc2C#N)s1
protein: CYCLIN-DEPENDENT KINASE 2, PDB entry 4bcq
  Kd: 0.147 µM (active)

## C[C@H](N)C(=O)N[C@@H](CCCNC(N)N)C(=O)N[C@H](C(=O)N[C@@H](CCCCN)C(=O)N[C@@H](CCC(N)=O)C(=O)N[C@H](C(=O)N[C@@H](C)C(=O)N[C@@H](CCCNC(N)N)C(=O)N[C@@H](CCCCN)C(=O)O)[C@@H](C)O)[C@@H](C)O
protein: Histone-lysine N-methyltransferase NSD3, PDB entry 4gnf
  Kd: 450 µM (active)

## C[C@H](N)C(=O)N[C@@H](CCCNC(N)N)C(=O)N[C@H](C(=O)N[C@@H](CCCCN(C)C)C(=O)N[C@@H](CCC(N)=O)C(=O)N[C@H](C(=O)O)[C@@H](C)O)[C@@H](C)O (H-A[Orn(CH(NH2)2)]T[Lys(Me2)]QT-OH)
protein: WD-repeat protein 5(WDR523), PDB entry 2o9k
  Kd: 77 µM (active)
protein: bromodomain PHD finger transcription factor, PDB entry 2fsa
  Kd: 5 µM (active)

## C[C@H](N)C(=O)N[C@@H](CCCNC(N)N)C(=O)N[C@H](C(=O)N[C@@H](CCCCN)C(=O)N[C@@H](CCC(N)=O)C(=O)N[C@H](C(=O)O)[C@@H](C)O)[C@@H](C)O (H-A[Orn(CH(NH2)2)]TKQT-OH)
protein: Histone-lysine N-methyltransferase NSD3, PDB entry 4gne
  Kd: 3400 µM (active)

## C[C@H](N)C(=O)N[C@@H](CCCNC(N)N)C(=O)N[C@H](C(=O)N[C@@H](CCCCN)C(=O)N[C@@H](CCC(N)=O)C(=O)N[C@H](C(=O)N[C@@H](C)C(=O)N[C@@H](CCCNC(N)N)C(=O)N[C@@H](CCCCN)C(=O)N[C@@H](CO)C(=O)O)[C@@H](C)O)[C@@H](C)O
protein: BHC80 PHD domain, PDB entry 2puy
  Kd: 30 µM (active)

## CNCCCC[C@H](NC(=O)[C@@H](NC(=O)[C@H](CCCNC(N)N)NC(=O)[C@H](C)N)[C@@H](C)O)C(=O)N[C@@H](CCC(N)=O)C(=O)N[C@H](C(=O)O)[C@@H](C)O (H-A[Orn(CH(NH2)2)]T[Lys(Me)]QT-OH)
protein: human Chromodomain-helicase-DNA-binding protein 1(CHD1), PDB entry 2b2v
  Kd: 17 µM (active)

## C[C@H](N)C(=O)N[C@@H](CCCNC(N)N)C(=O)N[C@H](C(=O)N[C@@H](CCCCN)C(=O)N[C@@H](CCC(N)=O)C(N)=O)[C@@H](C)O
protein: WD-repeat protein 5(WDR5), PDB entry 2co0
  Kd: 3.3 µM (active)

## C[C@H](N)C(=O)N[C@@H](CCCNC(N)N)C(=O)N[C@H](C(=O)N[C@@H](CCCCN)C(=O)N[C@@H](CCC(N)=O)C(=O)O)[C@@H](C)O[P+](O)(O)O
protein: human Survivin, PDB entry 3uig
  Kd: 4.8 µM (active)

## C[C@H](N)C(=O)N[C@@H](CCCNC(N)N(C)C)C(=O)N[C@H](C(=O)N[C@@H](CCCCN(C)C)C(=O)N[C@@H](CCC(N)=O)C(=O)N[C@H](C(=O)N[C@@H](C)C(=O)O)[C@@H](C)O)[C@@H](C)O (stereo partly specified) (H-A[X1]T[Lys(Me2)]QTA-OH)
protein: hPHD-HD1 complex, PDB entry 2vpg
  Kd: 2.1 µM (active)

## CC[C@H](NC(=O)[C@@H](NC(=O)[C@H](CCCNC(N)N)NC(=O)[C@H](C)N)[C@@H](C)O)C(=O)N[C@@H](CCC(N)=O)C(=O)O (H-A[Orn(CH(NH2)2)]T[Abu]Q-OH)
protein: WD-repeat protein 5(WDR5), PDB entry 2h13
  Kd: 4.5 µM (active)
protein: WD-repeat protein 5(WDR523), PDB entry 2h9n
  Kd: 115 µM (active)

## C[C@H](N)C(=O)N[C@@H](CCCNC(N)N)C(=O)N[C@H](C(=O)N[C@@H](CCCCN)C(=O)N[C@@H](CCC(N)=O)C(=O)NCC(=O)O)[C@@H](C)O (H-A[Orn(CH(NH2)2)]TKQG-OH)
protein: WD-repeat protein 5(WDR523), PDB entry 2h9m
  Kd: 35 µM (active)

## C[C@H](N)C(=O)N[C@@H](CCCNC(N)N)C(=O)N[C@H](C(=O)N[C@@H](CCCCN)C(=O)N[C@@H](C)C(=O)N[C@@H](C)C(=O)O)[C@@H](C)O[P+](O)(O)O (H-A[Orn(CH(NH2)2)][Thr(P(OH)3+)]KAA-OH)
protein: Baculoviral IAP repeat-containing protein 5, human Survivin, PDB entry 3ued
  Kd: 29.6 µM (active)

## CNC(NC)NCCC[C@H](NC(=O)[C@H](C)N)C(=O)N[C@H](C(=O)N[C@@H](CCCCN)C(=O)N[C@@H](CCC(N)=O)C(=O)N[C@H](C(N)=O)[C@@H](C)O)[C@@H](C)O (H-A[X1]TKQT-NH2)
protein: WD REPEAT-CONTAINING PROTEIN 5, WDR5, PDB entry 4a7j
  Kd: 0.1 µM (active)
